Experimental data: PubChem BioAssay AID1159580 (chemical genetic matrix, 2015)
Out of some 5,500 compounds screened, about 2,000 (36%) were called active. Not shown: some 18% with an inconclusive outcome. Cut-off read from the data, not from the text of the source: active = normalized growth mostly below about 0.91 (no sharp cut-off); inconclusive = no clear call, values can overlap the other calls; inactive = mostly above about 0.92. The list shows a part of the results.

Assay: chemical genetic growth profiling, strain panel (AID 1159580);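 note: tested at 20 µM; growth read once vehicle control cultures reached saturation at 30 °C; 1 = growth at the plate median or of vehicle wells; lower values mean less growth of the strain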
Conditions: growth OD
[1] = S. cerevisiae deletion strains, locus YAL013W, strain DEP1, active compounds read low
[2] = S. cerevisiae deletion strains, locus YBR021W, strain FUR4, active compounds read low
[3] = S. cerevisiae deletion strains, locus YBR229C, strain ROT2, active compounds read low
[4] = S. cerevisiae deletion strains, locus YCL029C, strain bik1, active compounds read low
[5] = S. cerevisiae deletion strains, locus YDL035C, strain GPR1, active compounds read low
[6] = S. cerevisiae deletion strains, locus YDL074C, strain BRE1, active compounds read low
[7] = S. cerevisiae deletion strains, locus YDL101C, strain DUN1, active compounds read low
[8] = S. cerevisiae deletion strains, locus YDL134C, strain PPH21, active compounds read low
[9] = S. cerevisiae deletion strains, locus YDL185W, strain tfp1, active compounds read low
[10] = S. cerevisiae deletion strains, locus YDL192W, strain arf1, active compounds read low
[11] = S. cerevisiae deletion strains, locus YDR101C, strain arx1, active compounds read low
[12] = S. cerevisiae deletion strains, locus YDR150W, strain NUM1, active compounds read low
[13] = S. cerevisiae deletion strains, locus YDR162C, strain NBP2, active compounds read low
[14] = S. cerevisiae deletion strains, locus YDR318W, strain mcm21, active compounds read low
[15] = S. cerevisiae deletion strains, locus YDR388W, active compounds read low
[16] = S. cerevisiae deletion strains, locus YDR502C, strain sam2, active compounds read low
[17] = S. cerevisiae deletion strains, locus YEL061C, strain CIN8, active compounds read low
[18] = S. cerevisiae deletion strains, locus YER110C, active compounds read low
[19] = S. cerevisiae deletion strains, locus YER155C, strain BEM2, active compounds read low
[20] = S. cerevisiae deletion strains, locus YER167W, strain BCK2, active compounds read low
[21] = S. cerevisiae deletion strains, locus YGL078C, strain dbp3, active compounds read low
[22] = S. cerevisiae deletion strains, locus YGL086W, strain mad1, active compounds read low
[23] = S. cerevisiae deletion strains, locus YGL248W, strain PDE1, active compounds read low
[24] = S. cerevisiae deletion strains, locus YGR078C, strain PAC10, active compounds read low
[25] = S. cerevisiae deletion strains, locus YGR135W, strain pre9, active compounds read low
[26] = S. cerevisiae deletion strains, locus YGR252W, strain gcn5, active compounds read low
[27] = S. cerevisiae deletion strains, locus YHR030C, strain SLT2, active compounds read low
[28] = S. cerevisiae deletion strains, locus YHR079C, strain IRE1 (second series), active compounds read low
[29] = S. cerevisiae deletion strains, locus YHR094C, strain hxt1, active compounds read low
[30] = S. cerevisiae deletion strains, locus YHR129C, strain ARP1, active compounds read low
[31] = S. cerevisiae deletion strains, locus YHR200W, strain rpn10, active compounds read low
[32] = S. cerevisiae deletion strains, locus YIL066C, strain RNR3, active compounds read low
[33] = S. cerevisiae deletion strains, locus YIL073C, strain SPO22, active compounds read low
[34] = S. cerevisiae deletion strains, locus YIL125W, strain kgd1, active compounds read low
[35] = S. cerevisiae deletion strains, locus YIR030C, strain dcg1, active compounds read low
[36] = S. cerevisiae deletion strains, locus YJL095W, strain BCK1, active compounds read low
[37] = S. cerevisiae deletion strains, locus YJL134W, strain LCB3, active compounds read low
[38] = S. cerevisiae deletion strains, locus YJL168C, strain set2, active compounds read low
[39] = S. cerevisiae deletion strains, locus YJL187C, strain SWE1 (second series), active compounds read low
[40] = S. cerevisiae deletion strains, locus YKL009W, strain mrt4, active compounds read low
[41] = S. cerevisiae deletion strains, locus YKL068W, active compounds read low
[42] = S. cerevisiae deletion strains, locus YKL085W, strain MDH1 (second series), active compounds read low
[43] = S. cerevisiae deletion strains, locus YKL085W, strain MDH1, active compounds read low
[44] = S. cerevisiae deletion strains, locus YKR001C, strain vps1, active compounds read low
[45] = S. cerevisiae deletion strains, locus YLR039C, strain RIC1, active compounds read low
[46] = S. cerevisiae deletion strains, locus YLR058C, strain SHM2, active compounds read low
[47] = S. cerevisiae deletion strains, locus YLR102C, strain apc9, active compounds read low
[48] = S. cerevisiae deletion strains, locus YLR262C, strain YPT6, active compounds read low
[49] = S. cerevisiae deletion strains, locus YLR268W, strain sec22, active compounds read low
[50] = S. cerevisiae deletion strains, locus YLR342W, strain FKS1 (second series), active compounds read low
[51] = S. cerevisiae deletion strains, locus YLR371W, strain rom2, active compounds read low
[52] = S. cerevisiae deletion strains, locus YLR418C, strain cdc73, active compounds read low
[53] = S. cerevisiae deletion strains, locus YML016C, strain PPZ1, active compounds read low
[54] = S. cerevisiae deletion strains, locus YML032C, strain rad52, active compounds read low
[55] = S. cerevisiae deletion strains, locus YML124C, strain tub3, active compounds read low
[56] = S. cerevisiae deletion strains, locus YMR078C, strain ctf18, active compounds read low
[57] = S. cerevisiae deletion strains, locus YMR223W, strain ubp8, active compounds read low
[58] = S. cerevisiae deletion strains, locus YMR307W, strain GAS1, active compounds read low
[59] = S. cerevisiae deletion strains, locus YNL067W, strain RPL9B, active compounds read low
[60] = S. cerevisiae deletion strains, locus YNL153C, strain GIM3, active compounds read low
[61] = S. cerevisiae deletion strains, locus YNL233W, strain BNI4, active compounds read low
[62] = S. cerevisiae deletion strains, locus YNL250W, strain rad50, active compounds read low
[63] = S. cerevisiae deletion strains, locus YNL271C, strain bni1, active compounds read low
[64] = S. cerevisiae deletion strains, locus YNL298W, strain CLA4, active compounds read low
[65] = S. cerevisiae deletion strains, locus YNL307C, strain MCK1, active compounds read low
[66] = S. cerevisiae deletion strains, locus YNR052C, strain pop2, active compounds read low
[67] = S. cerevisiae deletion strains, locus YOL006C, strain TOP1, active compounds read low
[68] = S. cerevisiae deletion strains, locus YOL012C, strain htz1
[69] = S. cerevisiae deletion strains, locus YOL147C, strain pex11, active compounds read low
[70] = S. cerevisiae deletion strains, locus YOR061W, strain CKA2, active compounds read low
[71] = S. cerevisiae deletion strains, locus YOR069W, strain VPS5, active compounds read low
[72] = S. cerevisiae deletion strains, locus YOR136W, strain idh2, active compounds read low
[73] = S. cerevisiae deletion strains, locus YOR144C, strain elg1, active compounds read low
[74] = S. cerevisiae deletion strains, locus YOR184W, strain ser1, active compounds read low
[75] = S. cerevisiae deletion strains, locus YOR316C, strain cot1, active compounds read low
[76] = S. cerevisiae deletion strains, locus YPL241C, strain CIN2, active compounds read low
[77] = S. cerevisiae deletion strains, locus YPR119W, strain clb2, active compounds read low
[78] = S. cerevisiae deletion strains, locus YPR141C, strain kar3, active compounds read low
[79] = S. cerevisiae deletion strains, locus YPR163C, strain tif3, active compounds read low
[80] = S. cerevisiae deletion strains, locus YPR167C, strain met16, active compounds read low
[81] = S. cerevisiae deletion strains, strain wtn01, active compounds read low

Measured: normalized growth

CC(=O)OC1CC(OC(C)=O)C2(C)C(CC(OC(C)=O)C3(C)C2CCC2(C)C(c4ccoc4)OC(=O)C4OC423)C1(C)C (configuration not stated)
inactive: [1] 0.995 | [2] 0.986 | [3] 0.984 | [4] 0.984 | [5] 0.97 | [6] 1.03 | [7] 0.978 | [8] 1 | [9] 0.986 | [10] 0.99 | [11] 0.981 | [12] 1 | [13] 1.01 | [14] 0.986 | [15] 0.988 | [16] 1 | [17] 0.995 | [18] 0.977 | [19] 0.976 | [20] 0.973 | [21] 1 | [22] 0.99 | [23] 1 | [24] 1.04 | [25] 1.02 | S. cerevisiae deletion strains, locus YGR229C, strain SMI1, active compounds read low 0.997 | [26] 0.951 | [27] 0.984 | [28] 0.99 | [29] 0.984 | [30] 0.997 | [31] 0.99 | [32] 0.986 | [33] 0.954 | [34] 0.983 | [35] 0.984 | [36] 1.03 | [37] 0.984 | [38] 0.986 | [39] 1.01 | S. cerevisiae deletion strains, locus YJR043C, strain POL32, active compounds read low 0.98 | S. cerevisiae deletion strains, locus YJR075W, strain HOC1, active compounds read low 1.01 | [40] 0.971 | [41] 1 | [42] 0.992 | [43] 0.992 | S. cerevisiae deletion strains, locus YKL190W, strain CNB1, active compounds read low 1 | [44] 1.01 | [45] 0.929 | [46] 0.984 | [47] 0.979 | [48] 0.975 | [49] 1 | S. cerevisiae deletion strains, locus YLR330W, strain CHS5, active compounds read low 0.989 | [50] 0.941 | [51] 0.977 | [52] 0.988 | [53] 0.993 | [54] 0.976 | [55] 0.996 | [56] 0.97 | [57] 0.981 | S. cerevisiae deletion strains, locus YMR263W, strain SAP30, active compounds read low 1.03 | [58] 0.909 | [59] 1.03 | S. cerevisiae deletion strains, locus YNL128W, strain TEP1, active compounds read low 0.995 | [60] 1.04 | [61] 0.999 | [62] 0.974 | [63] 0.988 | [64] 0.985 | [65] 0.965 | S. cerevisiae deletion strains, locus YNL322C, strain KRE1, active compounds read low 0.986 | [66] 0.987 | [67] 0.977 | [68] 1.14 | [69] 0.996 | [70] 0.994 | [71] 0.963 | [72] 0.981 | [73] 0.998 | [74] 0.959 | [75] 0.987 | S. cerevisiae deletion strains, locus YPL055C, strain LGE1, active compounds read low 1.04 | [76] 0.994 | [77] 0.992 | [78] 0.985 | [79] 0.992 | [80] 0.992 | [81] 0.996 | S. cerevisiae strains, strain wild type, active compounds read low 0.983

CC(=O)O[C@@H]1CC2C(C)(C)[C@H](O)CC[C@]2(C)C2CC[C@@]3(C)[C@H](c4ccoc4)OC(=O)[C@H]4O[C@]43[C@@]21C (some centres not stated)
inactive: [1] 1.01 | [2] 0.971 | [3] 0.996 | [4] 0.997 | [5] 0.983 | [6] 0.994 | [7] 1.02 | [8] 0.982 | [9] 1.02 | [10] 0.999 | [11] 0.993 | [12] 1 | [13] 1.01 | [14] 1.02 | [15] 1.01 | [16] 1.02 | [17] 1.01 | [18] 1.03 | [19] 1.01 | [20] 1.01 | [21] 1.04 | [22] 1.02 | [23] 1.02 | [24] 1.05 | [25] 1.06 | [26] 1.03 | [27] 1.01 | [28] 1.01 | [29] 1.01 | [30] 1 | [31] 1.01 | [32] 0.984 | [33] 1.03 | [34] 1.01 | [35] 1.01 | [36] 1.03 | [37] 1.01 | [38] 1.02 | [39] 1.03 | [40] 0.996 | [41] 0.996 | [42] 1.01 | [43] 1.01 | [44] 1.01 | [45] 1.07 | [46] 1.01 | [47] 1.01 | [48] 1.13 | [49] 0.975 | [50] 1.02 | [51] 1.01 | [52] 1.02 | [53] 1.01 | [54] 0.978 | [55] 1.02 | [56] 1.01 | [57] 1 | [58] 1.09 | [59] 1.04 | [60] 1.04 | [61] 1.02 | [62] 1.04 | [63] 1.03 | [64] 1.01 | [65] 1.02 | [66] 1.04 | [67] 1.01 | [68] 0.714 | [69] 1.01 | [70] 1 | [71] 1.01 | [72] 1.01 | [73] 1.01 | [74] 0.993 | [75] 1.02 | [76] 1.01 | [77] 1.01 | [78] 1 | [79] 1.02 | [80] 1.02 | [81] 0.984
